Consider eight compounds from PubChem BioAssay (EPA / NIEHS).

In assay [1] the target is Bile acid receptor (Homo sapiens) (UniProt Q96RI1). Description: ATG_IR1_CIS: Attagene CIS-FACTORIAL HepG2 Assay for human Nuclear Receptor Subfamily 1 Group H Member 4 (NR1H4), IR1 submotif (AID 2282946). The note with it: IR1 reporter transcription, actives raise or lower the signal. A digest of the protocol:
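Fluorescence of capillary-separated, HpaI-digested RT-PCR reporter products gave IR1-element mRNA induction in HepG2 cells 24 h after dosing. Endogenous transcription factors drove the cis-regulated reporters; activity was fitted bidirectionally against DMSO.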

Assay [2] in a line: ATG_GRE_CIS: Attagene CIS-FACTORIAL HepG2 Assay for human Glucocorticoid Response Elements (GRE) (AID 2282947). The note with it: HepG2 GRE cis-reporter, Attagene multiplex mRNA; actives raise or lower the signal. Summed up:
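Read-out: fluorescent reporter-transcript fragments separated by capillary electrophoresis after RT-PCR. Transiently transfected HepG2 cells carrying cis-element-driven reporter units were dosed for 24 h; gain or loss of signal fitted against DMSO control.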

A short description of assay [3]: ATG_ISRE_CIS: Attagene CIS-FACTORIAL HepG2 Assay for human Interferon Regulatory Factor 1 (IRF1) binding to an Interferon-Stimulated Response Element (ISRE) (AID 2282948). The note with it: HepG2 ISRE cis-reporter (Attagene), mRNA transcription readout; actives raise or lower the signal. Summed up: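 Uses HepG2 liver cells transfected with cis-regulated reporters and measures mRNA 24 h post-dosing through RT-PCR, primer-extension labelling and capillary electrophoresis, with DMSO as negative control.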

Assay [4] is described as follows: ATG_M_06_CIS: Attagene CIS-FACTORIAL HepG2 Assay for M06 Transcription Factor (Internal Marker) (AID 2282950). Conditions: HepG2 Attagene CIS-FACTORIAL M06 internal marker reporter; actives raise or lower the signal. Summed up: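 Read-out is fluorescence of labelled reporter cDNA fragments resolved by capillary electrophoresis after RT-PCR. Cells: HepG2 carrying transfected cis-promoter reporter units, treated 24 h. Gain or loss of signal fitted relative to DMSO.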

The target of assay [5] is Hypoxia-inducible factor 1-alpha (Homo sapiens) (UniProt Q16665). Description: ATG_HIF1a_CIS: Attagene CIS-FACTORIAL HepG2 Assay for human Hypoxia Inducible Factor 1 (HIF1A) (AID 2282951). The note with it: HepG2 Attagene cis-factorial HIF1a reporter transcription; actives raise or lower the signal. A digest of the protocol:
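Dosed 24 h, transfected HepG2 cells yielded total RNA whose reporter transcripts were RT-PCR-amplified and sized by capillary electrophoresis using fluorescent labelling; DMSO defined baseline, with gain and loss of signal both fitted.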

Assay [6] has as its target Hepatocyte nuclear factor 6 (Homo sapiens) (UniProt Q9UBC0). Description: ATG_HNF6_CIS: Attagene CIS-FACTORIAL HepG2 Assay for human Hepatocyte Nuclear Factor 6 (HNF6) (AID 2282952). Conditions: HepG2 Attagene cis-factorial HNF6 reporter transcription; actives raise or lower the signal. A digest of the protocol:
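Endogenous transcription factor activity in human HepG2 liver cells was captured through cis-regulated reporter constructs. After 24 h treatment, reporter mRNA was measured by RT-PCR with capillary electrophoresis, and activity was fitted in both directions relative to DMSO.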

In assay [7] the target is Heat shock factor protein 1 (Homo sapiens) (UniProt Q00613). Description: ATG_HSE_CIS: Attagene CIS-FACTORIAL HepG2 Assay for human Heat Shock Transcription Factor 1 (HSE) (AID 2282953). Conditions: HepG2 HSE cis-reporter, Attagene RNA transcription; actives raise or lower the signal. Summed up:
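HepG2, transient MRTU transfection, cis-promoter reporters (endogenous TF activity). 24 h compound. RNA → oligo(dT) RT → PCR → 6-FAM primer extension → HpaI cut → CE. Bidirectional fit vs DMSO.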

Assay [8] can be described thus: ATG_MRE_CIS: Attagene CIS-FACTORIAL HepG2 Assay for human Metal Responsive Element (MRE) (AID 2282954). Conditions: HepG2 MRE cis-reporter transcription, Attagene multiplex; actives raise or lower the signal. Summed up:
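RT-PCR/capillary electrophoresis readout of reporter mRNA, 24 h post-dosing, in HepG2 cells transfected with multiplexed cis-regulated reporter constructs. Gain or loss of signal fitted bidirectionally against DMSO baseline.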

Assay [9] has as its target Paired box protein Pax-6 (Homo sapiens) (UniProt P26367). Description: ATG_Pax6_CIS: Attagene CIS-FACTORIAL HepG2 Assay for human Paired Box 6 (PAX6) (AID 2282956). The note with it: HepG2 CIS-FACTORIAL PAX6 reporter transcription, RNA readout; actives raise or lower the signal. Summed up:
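DMSO-referenced bidirectional fits of reporter mRNA fluorescence; HepG2 with transient cis-promoter MRTUs, 24 h post-dose, RT-PCR plus capillary electrophoresis detection.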

A short description of assay [10]: ATG_PXRE_CIS: Attagene CIS-FACTORIAL HepG2 Assay for human Pregnane X Receptor Element (PXRE) (AID 2282957). The note with it: HepG2 Attagene CIS-FACTORIAL PXRE reporter, mRNA; actives raise or lower the signal. A digest of the protocol:
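Endogenous transcription factor activity in HepG2 was gauged through induction of reporter mRNA driven by a cis-regulating promoter element, sampled 24 h post-treatment. Activity was fitted in both directions against DMSO negative control.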

Assay [11] in a line: ATG_PPRE_CIS: Attagene CIS-FACTORIAL HepG2 Assay for human Peroxisome Proliferator-activated Response Element (PPRE) (AID 2282958). Conditions: HepG2 PPRE cis-element reporter, Attagene transcription factor profiling; actives raise or lower the signal. A digest of the protocol: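 Measured endpoint: PPRE-controlled reporter mRNA, detected by RT-PCR and capillary electrophoresis fluorescence, from transiently transfected HepG2 cells 24 h after dosing. Curves fitted in both directions using DMSO baseline.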

Assay [12] can be described thus: ATG_RORE_CIS: Attagene CIS-FACTORIAL HepG2 Assay for human RAR-related Orphan Receptor Element (RORE) (AID 2282959). The note with it: HepG2 Attagene cis-factorial RORE reporter, mRNA; actives raise or lower the signal. Summed up:
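Transiently transfected HepG2 reporter cells were treated 24 h. Reporter transcripts were detected by RT-PCR and capillary electrophoresis, with bidirectional fitting against DMSO.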

Assay [13] concerns the target Transcription factor Sp1 (Homo sapiens) (UniProt P08047). Description: ATG_Sp1_CIS: Attagene CIS-FACTORIAL HepG2 Assay for human Specificity Protein 1 (Sp1) (AID 2282961). Conditions: HepG2 Sp1 cis-reporter transcription, actives raise or lower the signal. A digest of the protocol:
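Endpoint reflects endogenous Sp1 transcriptional activity, not an exogenous fusion protein: HepG2 cells with transfected cis-regulated reporters, 24 h dosing, RT-PCR/capillary electrophoresis mRNA read-out, DMSO-normalised bidirectional fit.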

For assay [14], the target named is Signal transducer and activator of transcription 3 (Homo sapiens) (UniProt P40763). Description: ATG_STAT3_CIS: Attagene CIS-FACTORIAL HepG2 Assay for human Signal Transducer and Activator of Transcription 3 (STAT3) (AID 2282963). Conditions: HepG2, Attagene cis-factorial STAT3 reporter transcription; actives raise or lower the signal. Summed up: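 Readout: fluorescent reporter mRNA fragments resolved by capillary electrophoresis. Setup: HepG2 transfected with MRTUs reporting endogenous transcription-factor activity, dosed 24 h. Gain or loss of signal fitted bidirectionally against DMSO control.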
Signal transducer and activator of transcription 3 (Homo sapiens), sequence (P40763 whole entry, looked up, the tested form may be a part): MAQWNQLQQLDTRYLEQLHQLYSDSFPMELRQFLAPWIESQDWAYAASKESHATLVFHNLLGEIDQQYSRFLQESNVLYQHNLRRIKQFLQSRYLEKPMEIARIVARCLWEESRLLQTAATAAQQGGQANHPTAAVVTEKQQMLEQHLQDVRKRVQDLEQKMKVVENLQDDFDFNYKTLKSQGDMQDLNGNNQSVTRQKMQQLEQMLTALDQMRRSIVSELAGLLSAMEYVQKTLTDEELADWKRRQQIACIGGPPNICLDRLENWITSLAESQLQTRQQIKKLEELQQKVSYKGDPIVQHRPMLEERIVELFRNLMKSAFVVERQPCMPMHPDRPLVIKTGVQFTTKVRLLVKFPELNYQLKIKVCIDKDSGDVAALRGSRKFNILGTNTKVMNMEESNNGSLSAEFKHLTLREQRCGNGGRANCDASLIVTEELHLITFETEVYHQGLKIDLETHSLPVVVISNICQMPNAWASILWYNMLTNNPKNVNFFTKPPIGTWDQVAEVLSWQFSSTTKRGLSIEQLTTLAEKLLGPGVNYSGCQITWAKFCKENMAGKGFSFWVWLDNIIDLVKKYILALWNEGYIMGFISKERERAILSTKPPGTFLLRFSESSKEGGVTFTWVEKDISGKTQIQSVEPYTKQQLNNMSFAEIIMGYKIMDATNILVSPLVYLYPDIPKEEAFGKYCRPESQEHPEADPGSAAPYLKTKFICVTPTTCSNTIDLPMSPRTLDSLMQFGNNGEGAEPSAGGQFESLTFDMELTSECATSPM

Assay [15] is described as follows: ATG_TA_CIS: Attagene CIS-FACTORIAL HepG2 Assay for human TA Basal Promoter (AID 2282964). Conditions: HepG2 Attagene CIS-factorial TA basal promoter reporter; actives raise or lower the signal. A digest of the protocol: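 Read-out: fluorescent reporter-transcript fragments resolved by capillary electrophoresis after RT-PCR and HpaI digestion. Source: HepG2 cells carrying transiently transfected multi-reporter cis constructs, treated 24 h. Endpoint fitted bidirectionally relative to DMSO.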

A short description of assay [16]: ATG_M_32_CIS: Attagene CIS-FACTORIAL HepG2 Assay for M32 Transcription Factor (Internal Marker) (AID 2282949).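 Note: background control marker of the multiplexed CIS panel rather than a real target.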 Conditions: HepG2 Attagene cis-factorial M32 reporter, mRNA; actives raise or lower the signal. A digest of the protocol:
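Using DMSO as baseline, bidirectional curve fits were applied to reporter mRNA signals. These came from transiently transfected HepG2 cells exposed for 24 h, with RNA analysed by RT-PCR, FAM primer extension, HpaI digestion and CE.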

A short description of assay [17]: ATG_PBREM_CIS: Attagene CIS-FACTORIAL HepG2 Assay for human Phenobarbital-responsive Enhancer Module (PBREM) (AID 2282955). Conditions: HepG2 PBREM cis-reporter, Attagene multiplexed transcription; actives raise or lower the signal. Summed up: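 Transfected liver-derived HepG2 cells exposed 24 h; PBREM reporter transcript quantified via RT-PCR and capillary electrophoresis, with activity in either direction referenced to DMSO.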

Assay [18] is described as follows: ATG_Sox_CIS: Attagene CIS-FACTORIAL HepG2 Assay for human SRY-box transcription factor (SOX) (AID 2282960). The note with it: HepG2 Attagene cis-factorial SOX reporter, mRNA; actives raise or lower the signal. A digest of the protocol:
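Gain- or loss-of-signal endpoint, fitted bidirectionally with DMSO as negative control. Based on reporter mRNA from transfected HepG2 cells harvested 24 h post-treatment and quantified via RT-PCR and capillary electrophoresis.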

Assay [19] is described as follows: ATG_SREBP_CIS: Attagene CIS-FACTORIAL HepG2 Assay for human Sterol Regulatory Element Binding (SREBP) (AID 2282962). The note with it: HepG2 Attagene cis-factorial SREBP reporter, mRNA; actives raise or lower the signal. A digest of the protocol:
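In this cis-format assay, HepG2 liver cells express reporters controlled by promoter elements responsive to native transcription factors. Exposure lasts 24 h; reporter mRNA fluorescence from capillary electrophoresis gives the signal, fitted bidirectionally against DMSO.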

The nature of assay [20]: ATG_TCF_b_cat_CIS: Attagene CIS-FACTORIAL HepG2 Assay for human T-Cell-Factor with beta-catenin (TCF/b-cat) (AID 2282965). The note with it: HepG2 TCF/beta-catenin cis-reporter transcription, actives raise or lower the signal. Summed up: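 HepG2, transient MRTU transfection, cis-element-driven reporters (endogenous TFs). 24 h compound exposure. Readout: reporter mRNA by RT-PCR + 6-FAM primer extension, HpaI digest, capillary electrophoresis. Gain/loss fit vs DMSO baseline.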

Active and inactive are the calls of the source. Rule for the calls: active = hit-call score of the fitted dose curve at least 0.9, where 1 is the maximum; inactive = score below 0.9.

Hypoxia-inducible factor 1-alpha (Homo sapiens), sequence (Q16665 whole entry, looked up): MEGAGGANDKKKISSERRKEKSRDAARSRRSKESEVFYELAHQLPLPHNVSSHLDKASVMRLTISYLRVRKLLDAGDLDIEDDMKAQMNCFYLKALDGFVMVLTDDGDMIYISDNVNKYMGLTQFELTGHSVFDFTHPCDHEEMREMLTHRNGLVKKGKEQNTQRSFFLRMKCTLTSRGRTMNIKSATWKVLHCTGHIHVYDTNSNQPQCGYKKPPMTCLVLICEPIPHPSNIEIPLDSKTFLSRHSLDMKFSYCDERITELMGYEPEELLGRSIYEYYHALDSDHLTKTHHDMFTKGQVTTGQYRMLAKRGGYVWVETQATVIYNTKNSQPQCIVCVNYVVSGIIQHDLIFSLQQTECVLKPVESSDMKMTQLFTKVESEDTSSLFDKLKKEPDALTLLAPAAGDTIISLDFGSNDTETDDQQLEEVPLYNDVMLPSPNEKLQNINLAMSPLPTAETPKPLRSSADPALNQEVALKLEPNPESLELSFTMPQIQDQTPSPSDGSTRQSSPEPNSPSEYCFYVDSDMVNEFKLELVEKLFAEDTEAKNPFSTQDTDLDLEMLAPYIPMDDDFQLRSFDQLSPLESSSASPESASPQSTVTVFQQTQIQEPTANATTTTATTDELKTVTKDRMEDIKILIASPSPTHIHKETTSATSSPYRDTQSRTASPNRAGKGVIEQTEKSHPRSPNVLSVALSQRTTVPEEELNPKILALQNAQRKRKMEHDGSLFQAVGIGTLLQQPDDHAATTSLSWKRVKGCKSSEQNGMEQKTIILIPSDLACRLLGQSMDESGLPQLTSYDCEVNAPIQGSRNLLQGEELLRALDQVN
Transcription factor Sp1 (Homo sapiens), sequence (P08047 whole entry, looked up, the tested form may be a part): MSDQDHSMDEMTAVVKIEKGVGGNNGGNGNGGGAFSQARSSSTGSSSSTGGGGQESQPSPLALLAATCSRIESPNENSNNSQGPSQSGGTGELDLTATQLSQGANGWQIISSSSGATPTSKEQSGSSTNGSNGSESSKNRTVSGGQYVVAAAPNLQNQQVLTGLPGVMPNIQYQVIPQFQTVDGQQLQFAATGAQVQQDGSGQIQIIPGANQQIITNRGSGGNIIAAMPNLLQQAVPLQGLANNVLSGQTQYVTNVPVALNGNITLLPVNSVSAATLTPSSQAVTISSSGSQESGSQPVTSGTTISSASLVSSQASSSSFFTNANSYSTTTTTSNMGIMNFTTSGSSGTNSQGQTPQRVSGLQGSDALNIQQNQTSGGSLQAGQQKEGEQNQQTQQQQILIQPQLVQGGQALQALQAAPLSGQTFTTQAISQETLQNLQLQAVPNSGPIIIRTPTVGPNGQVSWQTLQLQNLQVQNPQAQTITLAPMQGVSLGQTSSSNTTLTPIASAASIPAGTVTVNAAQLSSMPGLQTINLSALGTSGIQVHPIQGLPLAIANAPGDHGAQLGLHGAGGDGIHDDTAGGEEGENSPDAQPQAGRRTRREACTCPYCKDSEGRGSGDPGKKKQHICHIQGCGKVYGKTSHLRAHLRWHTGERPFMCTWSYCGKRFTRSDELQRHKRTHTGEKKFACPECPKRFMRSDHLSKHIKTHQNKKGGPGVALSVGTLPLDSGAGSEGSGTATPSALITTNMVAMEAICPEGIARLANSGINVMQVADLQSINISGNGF
Heat shock factor protein 1 (Homo sapiens), sequence (Q00613 whole entry, looked up): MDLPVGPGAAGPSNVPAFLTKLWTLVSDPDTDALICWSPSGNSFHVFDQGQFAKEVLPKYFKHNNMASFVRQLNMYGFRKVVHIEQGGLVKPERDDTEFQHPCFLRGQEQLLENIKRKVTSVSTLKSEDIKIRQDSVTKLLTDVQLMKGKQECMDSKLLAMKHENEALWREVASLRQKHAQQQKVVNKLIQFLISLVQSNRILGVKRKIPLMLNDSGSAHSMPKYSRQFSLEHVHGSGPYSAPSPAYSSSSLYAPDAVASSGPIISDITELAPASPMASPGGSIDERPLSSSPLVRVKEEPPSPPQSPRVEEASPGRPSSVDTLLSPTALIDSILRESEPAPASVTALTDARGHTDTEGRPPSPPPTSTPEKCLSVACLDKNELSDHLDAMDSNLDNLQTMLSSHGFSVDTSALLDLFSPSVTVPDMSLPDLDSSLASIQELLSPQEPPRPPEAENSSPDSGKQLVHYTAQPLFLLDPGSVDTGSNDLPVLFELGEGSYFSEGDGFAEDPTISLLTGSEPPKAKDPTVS
Bile acid receptor (Homo sapiens), sequence (Q96RI1 whole entry, looked up): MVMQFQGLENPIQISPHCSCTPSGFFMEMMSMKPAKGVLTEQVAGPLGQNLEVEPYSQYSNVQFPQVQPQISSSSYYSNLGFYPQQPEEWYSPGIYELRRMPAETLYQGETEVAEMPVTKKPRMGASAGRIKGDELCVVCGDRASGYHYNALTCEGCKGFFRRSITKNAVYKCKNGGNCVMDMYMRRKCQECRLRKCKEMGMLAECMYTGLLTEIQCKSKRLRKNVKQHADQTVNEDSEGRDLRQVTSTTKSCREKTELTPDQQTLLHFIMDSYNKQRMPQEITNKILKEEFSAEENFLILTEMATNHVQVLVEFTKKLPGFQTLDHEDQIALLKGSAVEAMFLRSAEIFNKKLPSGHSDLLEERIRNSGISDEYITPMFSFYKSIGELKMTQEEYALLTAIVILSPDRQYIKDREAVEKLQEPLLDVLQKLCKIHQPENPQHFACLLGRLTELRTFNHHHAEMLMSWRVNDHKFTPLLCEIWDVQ
Hepatocyte nuclear factor 6 (Homo sapiens), sequence (Q9UBC0 whole entry, looked up): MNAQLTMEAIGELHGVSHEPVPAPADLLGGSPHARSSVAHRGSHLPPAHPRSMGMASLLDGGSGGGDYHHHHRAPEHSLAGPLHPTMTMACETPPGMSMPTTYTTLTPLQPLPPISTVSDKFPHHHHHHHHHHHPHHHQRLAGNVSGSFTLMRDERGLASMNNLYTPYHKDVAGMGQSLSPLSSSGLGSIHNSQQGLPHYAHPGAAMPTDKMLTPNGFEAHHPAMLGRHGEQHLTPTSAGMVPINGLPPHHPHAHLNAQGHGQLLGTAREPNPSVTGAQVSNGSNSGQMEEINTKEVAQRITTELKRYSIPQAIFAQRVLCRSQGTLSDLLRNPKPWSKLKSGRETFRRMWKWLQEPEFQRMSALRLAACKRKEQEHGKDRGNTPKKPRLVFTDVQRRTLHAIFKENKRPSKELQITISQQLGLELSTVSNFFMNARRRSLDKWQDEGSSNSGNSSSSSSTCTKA
Paired box protein Pax-6 (Homo sapiens), sequence (P26367 whole entry, looked up): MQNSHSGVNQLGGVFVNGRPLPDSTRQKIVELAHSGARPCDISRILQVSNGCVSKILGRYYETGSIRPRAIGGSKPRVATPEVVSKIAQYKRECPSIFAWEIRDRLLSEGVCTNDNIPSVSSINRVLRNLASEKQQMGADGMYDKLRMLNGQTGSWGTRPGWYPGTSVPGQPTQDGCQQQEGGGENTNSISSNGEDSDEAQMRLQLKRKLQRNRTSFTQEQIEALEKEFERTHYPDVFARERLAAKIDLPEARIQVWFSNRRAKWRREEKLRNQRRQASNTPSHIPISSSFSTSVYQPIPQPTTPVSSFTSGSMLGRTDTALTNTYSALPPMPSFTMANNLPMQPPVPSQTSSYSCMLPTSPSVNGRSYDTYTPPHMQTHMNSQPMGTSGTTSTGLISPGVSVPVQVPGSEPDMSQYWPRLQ

As to `Cc1c(Cl)cccc1[N+](=O)[O-]`, the result in assay [1], in assay [2], in [3], in [4], in assay [5] and in [6] was inactive. In addition, the call in assay [7], in assay [8], in assay [9], in assay [10], in assay [11] and in assay [12] was inactive. Also, the compound was classed as inactive in assay [13], in [14] and in [15].

On to `c1ccc(CCc2ccccc2)cc1`, for which the compound was called inactive in assay [1], in assay [3], in [16], in assay [4], in [5] and in assay [6]. Also, the compound was called inactive in [7], in assay [8], in assay [17], in assay [9], in assay [11] and in assay [12]. Also, the compound was classed as inactive in assay [18], in assay [19], in assay [14], in assay [15] and in [20]. Also, the AC50 in assay [10] is 26.1 µM (active).

Take `CCOc1ccccc1O`: the result in [1], in assay [3], in [16], in assay [4], in [5] and in [6] was inactive. In addition, the result in assay [7], in [8], in assay [17], in [9], in assay [10] and in assay [11] was inactive. Besides, the result in assay [12], in [18], in assay [13], in [14], in assay [15] and in assay [20] was inactive.

As for `CCCCOC(=O)CCCCCCCC(=O)OCCCC`, the compound was classed as inactive in assay [1], in [3], in [16], in assay [4], in assay [5] and in assay [6]. The call in assay [7], in [8], in assay [17], in assay [9], in assay [10] and in assay [11] was inactive. Also, the call in assay [12], in assay [13] and in [14] was inactive. In [20], the AC50 is 128 µM (active).

With `O=C(O)COCC(=O)O`, the outcome in [1], in assay [2], in assay [3], in assay [4], in assay [5] and in [6] was inactive. Also, the outcome in [7], in assay [8], in [9], in assay [10], in assay [12] and in assay [13] was inactive. For the same compound, the result in assay [19], in assay [14], in assay [15] and in assay [20] was inactive.

For `Nc1ccc(N)c2c1C(=O)c1ccccc1C2=O`, the result in assay [1], in assay [2], in assay [3], in assay [16], in assay [5] and in [6] was inactive. The call in assay [7], in assay [8], in [17], in [10], in assay [12] and in assay [18] was inactive. The compound was called inactive in [19], in assay [14], in assay [15] and in assay [20]. In addition, the AC50 in assay [11] was 4.05 µM (active).

As for `COc1ccccc1[N+](=O)[O-]`, the outcome in assay [1], in assay [3], in [16], in assay [4], in [5] and in assay [6] was inactive. For the same compound, the compound was called inactive in assay [7], in assay [8], in [17], in [13], in assay [19] and in assay [14]. Also, the compound was classed as inactive in assay [15] and in assay [20]. In assay [10], the AC50 is 71.7 µM (active).

Take `COc1cc(C(C)C)ccc1C`: the result in assay [1], in assay [3], in assay [16], in assay [4], in assay [5] and in [6] was inactive. Moreover, the compound was classed as inactive in assay [7], in [8], in assay [17], in assay [9], in assay [10] and in assay [11]. Also, the call in assay [12], in [18], in assay [13], in assay [19], in assay [14] and in [20] was inactive.
